The target of assay [1] is Tyrosine-protein kinase SYK (Homo sapiens) (UniProt P43405). The conditions noted are these: at 10 µM.
For assay [2], the target named is T1, Mitogen-activated protein kinase kinase kinase 7 (Homo sapiens) (UniProt O43318).
T1 sequence (whole entry): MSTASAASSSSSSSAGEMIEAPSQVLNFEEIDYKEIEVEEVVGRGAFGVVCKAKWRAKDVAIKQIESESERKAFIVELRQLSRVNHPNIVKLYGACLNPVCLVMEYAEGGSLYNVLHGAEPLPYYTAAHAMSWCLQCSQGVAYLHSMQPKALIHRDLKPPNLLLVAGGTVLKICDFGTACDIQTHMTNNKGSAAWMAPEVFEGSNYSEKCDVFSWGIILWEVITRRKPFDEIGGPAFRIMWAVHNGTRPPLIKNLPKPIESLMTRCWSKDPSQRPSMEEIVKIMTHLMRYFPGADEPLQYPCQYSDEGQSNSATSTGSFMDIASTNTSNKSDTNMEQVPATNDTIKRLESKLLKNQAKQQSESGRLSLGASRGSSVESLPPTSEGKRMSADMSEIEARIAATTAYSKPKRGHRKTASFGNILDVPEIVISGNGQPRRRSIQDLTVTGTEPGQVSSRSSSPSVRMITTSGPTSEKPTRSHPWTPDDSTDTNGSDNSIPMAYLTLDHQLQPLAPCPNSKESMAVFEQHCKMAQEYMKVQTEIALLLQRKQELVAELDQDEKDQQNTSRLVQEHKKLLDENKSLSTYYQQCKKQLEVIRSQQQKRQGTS
To be noted: at 1 µM.

Assay [3] deals with T1, Mitogen-activated protein kinase kinase kinase 7 (Homo sapiens). The conditions noted are these: at 10 µM.
The target of assay [4] is T2, Serine/threonine-protein kinase TAO1 (Homo sapiens) (UniProt Q7L7X3).
T2 sequence (whole entry): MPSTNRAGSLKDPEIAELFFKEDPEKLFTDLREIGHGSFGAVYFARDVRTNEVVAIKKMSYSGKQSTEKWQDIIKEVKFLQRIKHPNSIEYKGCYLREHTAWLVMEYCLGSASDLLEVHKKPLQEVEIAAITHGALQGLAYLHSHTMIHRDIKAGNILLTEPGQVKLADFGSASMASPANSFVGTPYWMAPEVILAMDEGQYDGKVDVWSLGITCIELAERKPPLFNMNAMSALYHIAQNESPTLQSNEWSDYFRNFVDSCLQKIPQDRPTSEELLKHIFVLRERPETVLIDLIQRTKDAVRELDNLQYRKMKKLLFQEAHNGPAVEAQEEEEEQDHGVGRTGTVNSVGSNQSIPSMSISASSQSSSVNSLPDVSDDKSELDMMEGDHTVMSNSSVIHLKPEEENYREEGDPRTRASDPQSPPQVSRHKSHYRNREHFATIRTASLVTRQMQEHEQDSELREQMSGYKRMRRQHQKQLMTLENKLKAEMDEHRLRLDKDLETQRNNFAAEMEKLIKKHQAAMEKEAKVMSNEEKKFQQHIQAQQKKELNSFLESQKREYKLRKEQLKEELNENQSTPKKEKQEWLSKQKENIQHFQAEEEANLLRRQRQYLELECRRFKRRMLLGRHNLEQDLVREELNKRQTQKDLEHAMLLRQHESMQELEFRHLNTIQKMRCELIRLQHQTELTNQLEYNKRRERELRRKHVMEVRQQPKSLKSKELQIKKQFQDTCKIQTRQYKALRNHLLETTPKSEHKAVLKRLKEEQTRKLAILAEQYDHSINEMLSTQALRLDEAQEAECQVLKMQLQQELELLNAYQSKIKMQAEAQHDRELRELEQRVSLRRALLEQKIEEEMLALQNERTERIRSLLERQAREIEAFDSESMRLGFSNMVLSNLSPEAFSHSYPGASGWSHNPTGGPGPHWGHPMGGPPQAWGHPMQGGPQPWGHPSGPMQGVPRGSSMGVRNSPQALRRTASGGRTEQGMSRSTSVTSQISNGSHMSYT
The conditions noted are these: at 1 µM.

Assay [5] addresses T2, Serine/threonine-protein kinase TAO1 (Homo sapiens). The conditions noted are these: at 10 µM.
The target in assay [6] is T3, Serine/threonine-protein kinase TAO2 (Homo sapiens) (UniProt Q9UL54).
T3 sequence (whole entry): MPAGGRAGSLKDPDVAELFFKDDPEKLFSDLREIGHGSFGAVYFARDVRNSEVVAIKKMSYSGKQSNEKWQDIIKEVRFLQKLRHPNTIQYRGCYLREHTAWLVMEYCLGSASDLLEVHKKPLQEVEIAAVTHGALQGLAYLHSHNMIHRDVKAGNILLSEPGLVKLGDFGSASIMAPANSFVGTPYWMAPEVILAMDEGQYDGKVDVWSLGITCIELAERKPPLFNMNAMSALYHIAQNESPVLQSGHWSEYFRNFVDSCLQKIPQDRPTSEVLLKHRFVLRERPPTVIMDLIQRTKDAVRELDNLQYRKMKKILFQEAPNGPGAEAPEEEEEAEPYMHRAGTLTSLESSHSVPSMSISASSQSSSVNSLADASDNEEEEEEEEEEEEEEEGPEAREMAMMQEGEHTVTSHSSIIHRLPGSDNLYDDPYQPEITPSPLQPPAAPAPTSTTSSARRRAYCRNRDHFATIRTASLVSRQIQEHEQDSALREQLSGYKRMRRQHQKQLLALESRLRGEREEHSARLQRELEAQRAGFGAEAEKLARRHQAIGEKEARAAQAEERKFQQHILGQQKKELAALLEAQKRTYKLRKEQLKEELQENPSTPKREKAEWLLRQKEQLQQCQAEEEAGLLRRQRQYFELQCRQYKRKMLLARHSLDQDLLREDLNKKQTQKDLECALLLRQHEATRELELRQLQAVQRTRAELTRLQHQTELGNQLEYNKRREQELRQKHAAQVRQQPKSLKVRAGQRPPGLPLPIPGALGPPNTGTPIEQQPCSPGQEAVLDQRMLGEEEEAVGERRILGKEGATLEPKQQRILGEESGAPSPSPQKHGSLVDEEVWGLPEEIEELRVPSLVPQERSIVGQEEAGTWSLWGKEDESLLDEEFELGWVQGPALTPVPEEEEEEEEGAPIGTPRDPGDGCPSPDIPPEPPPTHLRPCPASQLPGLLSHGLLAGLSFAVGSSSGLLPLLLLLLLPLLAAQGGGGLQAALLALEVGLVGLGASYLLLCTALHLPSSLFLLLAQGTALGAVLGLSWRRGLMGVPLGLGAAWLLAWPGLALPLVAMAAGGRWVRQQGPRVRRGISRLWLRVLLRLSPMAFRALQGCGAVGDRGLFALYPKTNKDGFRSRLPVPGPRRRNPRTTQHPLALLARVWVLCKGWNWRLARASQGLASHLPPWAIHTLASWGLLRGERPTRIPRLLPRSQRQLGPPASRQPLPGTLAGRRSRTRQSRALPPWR
To be noted: at 1 µM.

Assay [7] addresses T3, Serine/threonine-protein kinase TAO2 (Homo sapiens). To be noted: at 10 µM.
Assay [8] has as its target T4, Serine/threonine-protein kinase TAO3 (Homo sapiens) (UniProt Q9H2K8).
T4 sequence (whole entry): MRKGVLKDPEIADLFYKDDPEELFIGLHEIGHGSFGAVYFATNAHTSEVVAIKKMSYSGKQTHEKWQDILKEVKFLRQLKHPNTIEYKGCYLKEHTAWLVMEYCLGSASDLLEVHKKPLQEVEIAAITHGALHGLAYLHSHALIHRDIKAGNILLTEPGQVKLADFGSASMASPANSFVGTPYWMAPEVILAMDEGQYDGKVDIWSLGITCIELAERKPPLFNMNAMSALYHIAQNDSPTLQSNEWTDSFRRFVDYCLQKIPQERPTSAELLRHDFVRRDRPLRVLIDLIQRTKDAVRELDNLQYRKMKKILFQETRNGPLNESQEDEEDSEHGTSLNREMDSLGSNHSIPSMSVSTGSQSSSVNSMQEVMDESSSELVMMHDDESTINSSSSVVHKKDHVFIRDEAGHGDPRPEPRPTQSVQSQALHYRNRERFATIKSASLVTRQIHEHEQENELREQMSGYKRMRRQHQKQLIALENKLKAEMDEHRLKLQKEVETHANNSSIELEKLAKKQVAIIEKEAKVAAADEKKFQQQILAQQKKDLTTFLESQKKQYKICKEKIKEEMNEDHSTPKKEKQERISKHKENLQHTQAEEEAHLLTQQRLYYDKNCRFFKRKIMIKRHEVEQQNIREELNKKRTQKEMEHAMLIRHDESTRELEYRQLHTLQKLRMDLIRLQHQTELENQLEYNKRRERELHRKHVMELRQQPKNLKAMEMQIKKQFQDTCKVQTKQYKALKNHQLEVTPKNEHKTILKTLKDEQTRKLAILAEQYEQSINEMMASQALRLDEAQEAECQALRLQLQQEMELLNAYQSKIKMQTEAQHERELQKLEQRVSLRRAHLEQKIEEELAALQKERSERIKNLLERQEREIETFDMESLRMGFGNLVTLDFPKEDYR
To be noted: at 1 µM.

In assay [9] the target is T4, Serine/threonine-protein kinase TAO3 (Homo sapiens). The conditions noted are these: at 10 µM.
Assay [10] concerns the target T5, Serine/threonine-protein kinase TBK1 (Homo sapiens) (UniProt Q9UHD2).
T5 sequence (whole entry): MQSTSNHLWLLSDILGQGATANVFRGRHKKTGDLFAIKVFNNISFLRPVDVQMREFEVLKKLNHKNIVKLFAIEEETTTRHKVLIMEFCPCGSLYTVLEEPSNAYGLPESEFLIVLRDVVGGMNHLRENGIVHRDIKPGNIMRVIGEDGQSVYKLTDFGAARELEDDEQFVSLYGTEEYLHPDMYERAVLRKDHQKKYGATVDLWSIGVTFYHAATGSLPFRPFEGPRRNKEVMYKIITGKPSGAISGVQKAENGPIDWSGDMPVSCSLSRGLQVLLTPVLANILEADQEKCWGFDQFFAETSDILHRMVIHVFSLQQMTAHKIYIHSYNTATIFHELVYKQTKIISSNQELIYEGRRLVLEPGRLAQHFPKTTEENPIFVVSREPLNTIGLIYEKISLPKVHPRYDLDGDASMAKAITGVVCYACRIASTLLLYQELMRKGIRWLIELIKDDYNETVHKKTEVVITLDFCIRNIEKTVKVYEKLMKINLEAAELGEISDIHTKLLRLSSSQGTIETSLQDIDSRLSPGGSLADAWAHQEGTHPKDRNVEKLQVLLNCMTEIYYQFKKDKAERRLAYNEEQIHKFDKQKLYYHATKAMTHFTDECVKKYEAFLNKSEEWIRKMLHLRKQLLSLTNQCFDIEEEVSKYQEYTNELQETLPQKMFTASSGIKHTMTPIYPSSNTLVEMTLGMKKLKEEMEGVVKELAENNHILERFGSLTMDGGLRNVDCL
To be noted: at 1 µM.

On to `Oc1n[nH]c2nnc(-c3c(-c4ccccc4)nn4ccccc34)cc12`, for which the residual activity in assay [1] worked out at 105%; in [2], 87%; in assay [3], 74%; in [4] it was 83%; in assay [5], 79%; in assay [6], 98%. In addition, the residual activity amounted to 96% in assay [7], 89% in [8], 90% in assay [9] and 67% in [10].
